# Active and inactive are the calls of the source.
# What was measured:
# [1] = small molecules captured by biotinylated probe aFSTL3 – biochemical, small-molecule microarray, fluorescence 635/667, stem cell growth factor project, primary screen (AID 1064); conditions: higher = more signal;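 further: measures binding of the biotinylated anti-FSTL3 antibody to printed compounds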
# [2] = binders from COS7 lysate, DM2A8 probe, primary screen, torsin A project, cell lysate, small-molecule microarray, fluorescence 635/667 (AID 1065); conditions: higher = more signal, COS7 lysate expressing mutant human TOR1A
# [3] = small molecules captured by biotinylated probe aFGF2 – biochemical, small-molecule microarray, fluorescence 635/667, stem cell growth factor project, primary screen (AID 1067); conditions: higher = more signal;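 further: measures binding of biotinylated aFGF2 protein to printed compounds on slides; z-score merges feature fluorescence and signal-to-noise across triplicate slides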
# [4] = small molecules captured by biotinylated probe aFGF10 – biochemical, small-molecule microarray, fluorescence 635/667, stem cell growth factor project, primary screen (AID 1071); conditions: higher = more signal;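 further: score merges 667 nm spot intensity and signal to noise from triplicate slides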
# [5] = target: Neurogenic locus notch homolog protein 2 (Homo sapiens) (UniProt Q04721); assay: small molecules binding Notch2 protein – biochemical, small-molecule microarray, 635 nm fluorescence, stem cell growth factors, primary screen (AID 1073); conditions: higher = more signal
# [6] = target: Pro-neuregulin-1, membrane-bound isoform (Homo sapiens) (UniProt Q02297); assay: small molecules binding neuregulin-1 protein – biochemical, small-molecule microarray, fluorescence 635/667, psychiatric disease protein project, primary screen (AID 1075); conditions: NRG1 binding, 635 nm fluorescence, higher = more signal;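 further: score combines 667 nm spot fluorescence with signal to noise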
# [7] = tested on: Neuregulin-1 EGF-like domain; assay: small molecules binding NRG1 EGF domain – biochemical, small-molecule microarray, 635 nm fluorescence, primary screen (AID 1081); conditions: higher = more signal;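 further: binding of the protein to compounds printed on small-molecule microarray slides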
# [8] = FRG1 expression reporter modulators in myotubes – cell-based, C2C12 myotubes, firefly/Renilla luciferase, luminescence, FRG1 inhibition for FSHD, primary screen (AID 1084); conditions: FRG1 promoter luciferase, higher = more signal, called active from +8 up or from −8 down
# [9] = small molecules captured by biotinylated probe aFST – biochemical, small-molecule microarray, fluorescence 635/667, stem cell growth factor project, primary screen (AID 1086); conditions: higher = more signal;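 further: score merges 667 nm fluorescence with signal-to-noise of each printed compound spot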
# [10] = binders of probe aHhip on microarray, primary screen, stem cell growth factor project, biochemical, small-molecule microarray, fluorescence 635/667 (AID 1087); conditions: higher = more signal;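 further: score merges spot fluorescence at 667nm with spot signal to noise ratio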
# Chain of Neurogenic locus notch homolog protein 2 (Homo sapiens) (Q04721 whole entry, looked up, canonical isoform): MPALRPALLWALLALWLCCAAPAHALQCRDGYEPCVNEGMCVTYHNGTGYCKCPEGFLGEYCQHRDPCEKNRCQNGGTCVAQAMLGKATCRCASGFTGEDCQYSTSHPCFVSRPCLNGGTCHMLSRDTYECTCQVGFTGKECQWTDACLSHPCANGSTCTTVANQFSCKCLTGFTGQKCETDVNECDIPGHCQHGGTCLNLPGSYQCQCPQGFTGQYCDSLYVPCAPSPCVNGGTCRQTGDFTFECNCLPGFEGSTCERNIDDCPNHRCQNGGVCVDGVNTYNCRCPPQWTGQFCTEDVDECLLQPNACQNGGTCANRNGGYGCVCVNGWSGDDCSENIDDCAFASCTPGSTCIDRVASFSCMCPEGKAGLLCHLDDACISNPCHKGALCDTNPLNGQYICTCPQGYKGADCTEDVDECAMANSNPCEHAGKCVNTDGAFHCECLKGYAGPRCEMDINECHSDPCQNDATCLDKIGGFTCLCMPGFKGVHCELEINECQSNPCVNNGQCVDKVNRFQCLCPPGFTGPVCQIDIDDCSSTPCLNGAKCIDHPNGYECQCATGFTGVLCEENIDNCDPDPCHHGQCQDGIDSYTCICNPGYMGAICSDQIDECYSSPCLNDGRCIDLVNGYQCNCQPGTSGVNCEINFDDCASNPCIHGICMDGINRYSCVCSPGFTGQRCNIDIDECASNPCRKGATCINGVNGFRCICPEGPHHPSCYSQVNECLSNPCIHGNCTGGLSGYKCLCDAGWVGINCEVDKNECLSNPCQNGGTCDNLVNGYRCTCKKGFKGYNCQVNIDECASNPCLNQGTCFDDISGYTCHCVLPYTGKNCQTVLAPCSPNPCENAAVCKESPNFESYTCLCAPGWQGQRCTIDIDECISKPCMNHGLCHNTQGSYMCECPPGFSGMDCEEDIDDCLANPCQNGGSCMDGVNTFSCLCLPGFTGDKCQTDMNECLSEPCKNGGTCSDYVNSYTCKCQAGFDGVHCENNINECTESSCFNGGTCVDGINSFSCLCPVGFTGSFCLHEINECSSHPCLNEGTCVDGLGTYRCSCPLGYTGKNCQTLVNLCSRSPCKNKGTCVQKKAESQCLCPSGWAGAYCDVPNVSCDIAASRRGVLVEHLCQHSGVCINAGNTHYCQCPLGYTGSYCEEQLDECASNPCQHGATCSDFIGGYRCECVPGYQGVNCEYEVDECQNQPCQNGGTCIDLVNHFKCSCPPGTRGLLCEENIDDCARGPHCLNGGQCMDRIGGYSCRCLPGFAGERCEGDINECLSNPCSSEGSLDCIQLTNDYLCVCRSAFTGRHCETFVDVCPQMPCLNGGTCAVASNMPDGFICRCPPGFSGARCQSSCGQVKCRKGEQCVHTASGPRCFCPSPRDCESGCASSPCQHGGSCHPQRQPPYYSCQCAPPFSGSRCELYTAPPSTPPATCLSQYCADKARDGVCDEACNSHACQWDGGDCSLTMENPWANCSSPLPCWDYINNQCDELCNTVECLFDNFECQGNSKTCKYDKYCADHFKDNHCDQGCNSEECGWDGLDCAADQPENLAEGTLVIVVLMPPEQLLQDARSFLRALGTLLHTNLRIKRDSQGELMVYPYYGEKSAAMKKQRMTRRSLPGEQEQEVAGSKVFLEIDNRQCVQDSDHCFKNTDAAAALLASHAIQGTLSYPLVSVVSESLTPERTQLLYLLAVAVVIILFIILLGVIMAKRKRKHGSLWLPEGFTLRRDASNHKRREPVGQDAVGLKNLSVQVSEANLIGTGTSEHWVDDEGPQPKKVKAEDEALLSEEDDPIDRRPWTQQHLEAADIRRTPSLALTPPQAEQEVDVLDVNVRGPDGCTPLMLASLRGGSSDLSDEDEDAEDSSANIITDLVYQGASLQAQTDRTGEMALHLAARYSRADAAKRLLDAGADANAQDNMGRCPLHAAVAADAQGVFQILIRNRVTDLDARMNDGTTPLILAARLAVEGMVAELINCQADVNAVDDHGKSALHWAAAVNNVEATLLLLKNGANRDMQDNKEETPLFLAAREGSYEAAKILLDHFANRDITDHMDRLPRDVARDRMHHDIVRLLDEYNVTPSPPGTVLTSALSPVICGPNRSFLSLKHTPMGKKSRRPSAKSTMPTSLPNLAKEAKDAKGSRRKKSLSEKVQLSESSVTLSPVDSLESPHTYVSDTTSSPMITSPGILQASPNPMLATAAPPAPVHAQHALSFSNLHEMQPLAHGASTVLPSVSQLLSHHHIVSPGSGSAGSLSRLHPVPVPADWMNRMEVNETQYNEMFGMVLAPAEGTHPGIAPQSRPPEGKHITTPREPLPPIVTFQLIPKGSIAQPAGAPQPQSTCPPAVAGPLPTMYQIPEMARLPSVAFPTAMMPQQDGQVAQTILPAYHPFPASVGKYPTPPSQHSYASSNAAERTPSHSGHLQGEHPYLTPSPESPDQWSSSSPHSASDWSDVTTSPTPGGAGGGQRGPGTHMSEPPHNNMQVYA
# Chain of Pro-neuregulin-1, membrane-bound isoform (Homo sapiens) (Q02297 whole entry, looked up, the tested form may be a part, canonical isoform): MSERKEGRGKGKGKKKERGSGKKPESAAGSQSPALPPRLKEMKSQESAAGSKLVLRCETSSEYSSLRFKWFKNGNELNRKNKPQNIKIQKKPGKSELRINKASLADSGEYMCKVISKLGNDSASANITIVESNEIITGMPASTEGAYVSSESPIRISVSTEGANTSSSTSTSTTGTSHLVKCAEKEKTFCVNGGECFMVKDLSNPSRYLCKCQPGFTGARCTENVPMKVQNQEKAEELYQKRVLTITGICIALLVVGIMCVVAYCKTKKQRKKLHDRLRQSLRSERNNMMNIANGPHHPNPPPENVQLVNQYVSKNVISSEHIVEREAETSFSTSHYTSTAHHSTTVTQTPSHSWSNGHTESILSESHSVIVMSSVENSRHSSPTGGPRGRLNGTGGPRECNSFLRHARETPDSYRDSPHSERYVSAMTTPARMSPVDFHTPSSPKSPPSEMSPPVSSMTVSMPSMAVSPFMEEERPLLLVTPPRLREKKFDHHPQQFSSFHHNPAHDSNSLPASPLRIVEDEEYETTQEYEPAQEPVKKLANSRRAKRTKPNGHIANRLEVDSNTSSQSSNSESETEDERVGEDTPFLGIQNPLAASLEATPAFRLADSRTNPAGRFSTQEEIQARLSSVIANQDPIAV
SMILES,composite z-score [1],composite z-score [2],composite z-score [3],composite z-score [4],composite z-score [5],composite z-score [6],composite z-score [7],z-score [8],composite z-score [9],composite z-score [10]
COCCCNC(=O)[C@]1(Cc2ccccc2)N=C(c2ccc(OCCCO)cc2)O[C@@H]1c1ccccc1,0.206,-0.0225,-0.01,0.791,0.967,1.54,1.04,-1.33 (inactive),0.584,-0.0645
CN(C)CCCNC(=O)[C@@H]1c2ccccc2C(=O)N(Cc2ccccc2)[C@H]1c1ccc(CO)cc1,0.532,-0.338,0.311,-0.343,-1.08,-0.0367,0.571,-1.01 (inactive),0.178,-0.363
COC(=O)C1=C(C)[C@@H](O)[C@@H](C)[C@H](c2c(OC)c(OC)c(C)c(OC)c2OC)O1,-0.511,0.487,-0.131,0.166,0.239,-0.412,0.0778,-0.298 (inactive),0.0017,-0.0645
CC(CCN1CCc2nc(-c3ccccc3)c(-c3ccccc3)cc2C1)=NO[C@H](C)c1cn([C@@H]2COC[C@H]2O)nn1,-0.388,1.4,-0.0867,0.259,0.295,0.646,1.03,-0.203 (inactive),0.133,-0.0237
COc1ccccc1CN1C(=O)c2ccccc2[C@@H](C(=O)NCC(F)(F)F)[C@@H]1c1ccc(CO)cc1,-0.271,0.683,-0.0829,0.0992,0.654,1.17,1.39,-3 (inactive),0.19,-0.0994
CCCCc1nc2c(c3c1C[C@H](C)OC3)CN(CCC(C)C)CC2,-0.578,0.252,-0.0687,0.509,1.16,0.788,1.17,0.607 (inactive),0.295,-0.199
CCCNC(=O)OC[C@H]1O[C@H](CCON=C[C@@H](OC)[C@H](C)C=CCC(=O)OC)C=C[C@@H]1Oc1ccc(OC)cc1,-0.479,0.698,-0.136,-0.192,-0.0065,-0.23,0.614,1.16 (inactive),-0.0617,-0.0672
CC(=O)OC[C@H]1O[C@H](CC=NOC[C@@H](C)[C@H](OCc2ccccc2)C(C)C)C=C[C@@H]1OC(C)=O,-0.0055,-0.141,-0.087,0.0055,-0.0224,-0.254,-0.712,0.183 (inactive),-0.341,-0.0645
CCOc1ccc(N2C(=O)/C(=C/C=C/c3ccccc3OC)S(=O)(=O)C2c2cccc([N+](=O)[O-])c2)cc1 (stereo not given),-0.0317,0.232,-0.0906,0.281,0.344,0.903,-0.142,-1.75 (inactive),0.323,-0.515
CC(CCC(=O)OC[C@H]1O[C@H](C#Cc2ccccc2)C=C[C@@H]1Oc1ccc(C)cc1)=NO[C@@H](C)c1cn([C@H](CO)Cc2ccccc2)nn1,-0.583,0.0364,0.0092,0.63,0.161,0.122,0.0865,1.02 (inactive),0.263,-0.327
N#Cc1ccc(NN2C(C(O)c3cccc4ccccc34)C=CC3C(=O)N(c4ccccc4)C(=O)C32)cc1 (stereo not given),-0.0622,-0.182,0.158,0.829,1.65,1.63,1.21,0.025 (inactive),0.889,0.0695
CCN1C(=O)[C@H]2[C@H]3[C@H](O)[C@H](O)CC(=NO[C@@H]4O[C@H](CO)[C@@H](O)[C@H](O)[C@H]4O)[C@@H]3CC[C@H]2C1=O,-0.0837,0.0566,-0.211,-0.078,-1.21,0.485,-1.11,0.183 (inactive),-0.402,0.354
COC(=O)C1=CCC(c2cccc(Cl)c2)O1 (stereo not given),0.005,-0.0992,-0.0901,0.0994,-0.104,1.25,0.584,-0.912 (inactive),-0.0195,0.0749
COCCOC(=O)N1C(=O)[C@@]2(c3cc(C#Cc4ccc(OC)cc4)ccc31)[C@H](c1ccc(O)cc1)N1[C@H](c3ccccc3)[C@H](c3ccccc3)OC(=O)[C@H]1[C@@H]2C(N)=O,-0.513,0.258,-0.031,0.602,1.35,1.17,1.26,0.497 (inactive),0.674,0.291
O[C@@H](Cc1ccccc1)[C@H]1C2C=CCCC(c3ccccc3)=C2CN1Cc1cccc(Cl)c1 (stereo not given in full),-0.39,0.507,-0.015,0.271,0.799,1.08,1.07,-2.31 (inactive),0.26,-0.0047
CC(C)N1CC=CC23O[C@@H]4C=CCCOC(=O)C4[C@H]2C(=O)N(CCCCCCO)[C@@H]3C1=O (stereo not given in full),0.487,-1.93,-0.141,-0.671,-1.17,1.2,0.896,-0.121 (inactive),-0.357,-0.236
COC(=O)[C@]1(CO)N=C(c2ccc(OCCCO)cc2)O[C@@H]1c1ccccc1N=[N+]=[N-],0.0947,0.525,-0.0614,-0.0477,0.01,1.25,0.938,2.29 (inactive),0.138,-0.39

SMILES,composite z-score [1],composite z-score [2],composite z-score [3],composite z-score [4],composite z-score [5],composite z-score [6],composite z-score [7],z-score [8],composite z-score [9],composite z-score [10]
CCCC[C@@H](O)C1=C(C)C[C@H]2C(=O)N(Cc3ccccc3)C(=O)[C@H]2[C@H]1CO,-0.531,0.709,-0.0564,0.185,-0.0286,0.0467,-0.322,0.778 (inactive),-0.0982,-0.0237
C[C@H](c1ccccc1)N1C(=O)[C@H]2[C@H]3[C@H](O)[C@H](O)CC(=O)[C@@H]3CC[C@H]2C1=O,-0.019,0.242,-0.0675,0.341,0.433,-0.117,0.263,-0.243 (inactive),0.0924,0.0274
CC(C)(C)OC(=O)CC[C@]1(C(N)=O)COC(c2ccc(OCCCO)cc2)=N1,0.645,2.69,0.325,0.6,1.39,1.14,1.03,0.266 (inactive),1.19,0.462
COCCOC(=O)N1C(=O)[C@@]2(c3cc(C#CC4(O)CCCCCC4)ccc31)[C@H](C(=O)N1CCN(c3ncccn3)CC1)[C@H]1C(=O)O[C@H](c3ccccc3)[C@H](c3ccccc3)N1[C@@H]2c1ccc(OCCO)cc1,-0.266,0.318,0.192,0.727,1.24,0.939,1.33,0.401 (inactive),0.517,0.107
COC(=O)[C@@H]1CC[C@H](C)[C@@H](c2ccc(C)cc2)N1C(=O)c1ccc(C=NOC(C)CN2CCCCc3nc(C)c(C)cc32)cc1 (stereo not given in full),0.145,-0.859,-0.0959,0.233,-0.199,0.131,0.312,0.204 (inactive),0.165,0.226
COC(=O)[C@@]1(Cc2ccc(OC)cc2)[C@H]2c3cc(C(=O)N4CCCC4)n(Cc4cc(F)c(F)c(F)c4)c3C[C@H]2CN1C(=O)c1ccccc1,2.91,1.05,0.746,1.19,1.82,1.62,1.19,-0.104 (inactive),3.01,1.88
CO[C@@H]1COC(=O)[C@H](C)NC(=O)[C@@H](C)COC(=O)CCC[C@H]1C,-0.438,0.402,-0.116,0.686,0.183,-0.0231,1.13,0.227 (inactive),-0.163,-0.0296
C[C@@H]1CC[C@H]2C(=O)O[C@H](COc3ccc(C(C)(C)C)cc3)CN2[C@H]1c1ccc(Br)cc1,-0.417,-0.16,-0.026,-0.0359,0.111,0.536,-0.414,0.414 (inactive),-0.0273,-0.0296
CCCC[C@H]1OB(O)C[C@H]2C1=C(C)C[C@H]1C(=O)N(C)C(=O)[C@H]12,-0.626,0.441,-0.0562,0.719,1.09,0.053,0.938,-0.252 (inactive),0.349,-0.156
C[N+](C)(C)CCCCCCNC(=O)[C@@H]1C[C@@H]2C(=O)N3CCC[C@H]3C(=O)N2[C@@H]1c1cccc(OCCO)c1,-0.0041,0.669,-0.169,-0.239,-0.337,0.747,1.35,5.01 (inactive),-0.128,-0.48
CCOC(=O)[C@H](Cc1ccccc1)NC(=O)CCC1CC(OC(=O)NCCc2ccc(F)cc2)CC2(CCCC(COC(=O)NCC(c3ccccc3)c3ccccc3)O2)O1 (stereo not given in full),-0.183,0.0877,-0.0785,0.627,0.823,0.852,0.919,2.14 (inactive),0.486,0.0053
O=C1O[C@@H](c2ccccc2)[C@@H](c2ccccc2)N2[C@@H](c3ccc(OCCO)cc3)[C@]3(C(=O)Nc4ccc(C#CCCO)cc43)[C@@H](C(=O)N3CCCCCCC3)[C@H]12,3.26,2.28,0.702,1.12,1.36,2.02,1.18,-1.99 (inactive),3.04,2.53
CN(C)C(=O)[C@@]1(Cc2ccccc2)N=C(c2ccc(OCCCO)cc2)O[C@H]1c1ccccc1CN=[N+]=[N-],1.35,1.92,0.423,1.13,1.46,1.96,1.2,-1.47 (inactive),1.42,0.898
C=CCN1C(=O)[C@]2(O[C@H](CCn3cc(CCO)nn3)[C@@H]([Si](C)(C)c3ccc(OC)cc3)[C@@H]2C)c2cc(N3CCOC3=O)ccc21,-0.0415,0.0421,-0.152,0.0622,-0.447,1.05,1.18,-3.36 (inactive),-0.414,-0.261
CC[C@@H](c1ccccc1)n1c(=O)n2n(c1=O)[C@H]1[C@H](O)[C@@H]3O[C@@H]3C(=NOCC(C)C)[C@H]1CC2,-0.427,0.428,-0.119,0.0304,0.409,-0.0258,0.493,0.0491 (inactive),0.0308,-0.0994
CC(C)=CCCC(C)=CCON=C1[C@H]2CCn3c(=O)n(C)c(=O)n3[C@H]2[C@H](O)[C@@H]2O[C@H]12,-0.315,0.491,-0.156,0.585,0.38,0.763,1.05,-0.713 (inactive),0.412,-0.0673

# Reference: PubChem BioAssay
